Screening data as filed in PubChem BioAssay.
CYP2C9 inhib: blockers of cytochrome P450 2C9 activity – biochemical, luminescence, ADME assay, primary screen; CYP2C9 Supersomes, luciferin-H conversion; 20% of 96,000 active; inhibition, % at 5 µM; P11712;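 active = blocking of liver enzyme CYP2C9 beyond about 50% at 5 µM, limit read from the data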
CYP2C9 activ: human CYP2C9 activators, primary screen, biochemical, luminescence. AID 1024, 2008. activation factor at 5 µM. recombinant CYP2C9, luciferin-H conversion; hits give high values; factor 1 = untreated enzyme, 0 = blocked. 1.4% of 96,000 active;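 active = activation factor of 2 or more for CYP2C9 at a 5 µM dose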;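 note: 0 = sulfaphenazole-blocked wells and 1 = vehicle-only wells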
MRP reversal: reversal of MRP1-mediated doxorubicin resistance, primary screen, H69AR cells, doxorubicin co-treatment; differential viability (reversal), % at 10 µM; H69AR cells + 2 uM doxorubicin, CellTiter-Glo, 72 h; 0.04% of 85,000 active;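 active = viability drop by adding the cancer drug above about 55%, with treated viability meeting a 40% cutoff, limit read from the data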;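 note: viability without doxorubicin minus viability with 2 µM doxorubicin for each compound; larger differential means the compound sensitizes cells more to doxorubicin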
CYP2C19 act: human CYP2C19 activators, primary screen, biochemical, luminescence; AID 1025, 2008; activation factor at 5 µM; 96,000 tested, under 10 active; recombinant CYP2C19, luciferin-H EGE luminescence; hits give high values; 0 = fully inhibited enzyme, 1 = untreated enzyme;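 active = activation factor of at least 2 at 5 µM in the primary screen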;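 note: 0 = wells with 2.5 mM tranylcypromine and 1 = vehicle-only wells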
Target sequence (P33261 whole entry, looked up): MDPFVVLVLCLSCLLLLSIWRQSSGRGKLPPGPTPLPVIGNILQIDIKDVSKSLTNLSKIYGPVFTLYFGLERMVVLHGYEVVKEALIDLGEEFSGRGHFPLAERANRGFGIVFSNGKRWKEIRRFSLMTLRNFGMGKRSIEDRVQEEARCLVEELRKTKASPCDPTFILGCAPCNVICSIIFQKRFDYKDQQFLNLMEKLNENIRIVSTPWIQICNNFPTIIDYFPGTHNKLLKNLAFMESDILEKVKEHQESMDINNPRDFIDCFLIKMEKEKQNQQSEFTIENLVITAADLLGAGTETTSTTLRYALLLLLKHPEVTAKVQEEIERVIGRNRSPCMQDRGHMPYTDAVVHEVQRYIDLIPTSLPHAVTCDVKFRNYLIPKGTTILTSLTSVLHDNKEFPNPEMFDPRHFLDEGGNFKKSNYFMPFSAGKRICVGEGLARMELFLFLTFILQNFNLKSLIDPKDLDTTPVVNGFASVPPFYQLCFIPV
MRP1 act: H69AR viability gain despite doxorubicin, primary screen, MRP-1 activator project, H69AR cells, CellTiter-Glo. viability rescue. viability increase, % at 10 µM. 0.61% of 140,000 active;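 active = viability gain under doxorubicin at or above a set limit, the compound median plus 3 SD, cut at about 4.7% in these data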;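 note: MRP-1 overexpressing cells given doxorubicin 25 µM after compound pretreatment; 18-22 h compound pretreatment then 72 h with doxorubicin before readout; 0% = doxorubicin-only wells and 100% = vehicle-treated cells without doxorubicin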
CYP2C19 inhib: blockers of cytochrome P450 2C19 activity – biochemical, luminescence, ADME assay, primary screen; P33261; CYP2C19 Supersomes, luciferin-H EGE luminescence, 30 min; inhibition, % at 5 µM; 21% of 96,000 active; AID 778, 2007;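 active = CYP2C19 inhibition above a set limit at 5 µM in the primary screen, cut at about 50% in these data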;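 note: plate controls were negative control wells for no effect and 2.5 mM tranylcypromine positive control for full effect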
Active calls of the source: *; nt = no result shown. Compounds with a hit are over-represented: about 21% of the library has one in this group of screens.

SMILES	CYP2C9 inhib	CYP2C9 activ	MRP reversal	CYP2C19 act	MRP1 act	CYP2C19 inhib
Nc1nc(N2CCN(C(=O)c3ccco3)CC2)nc2ccccc12	nt	nt	-6	nt	-3	nt
Cc1ccc2nc(N3CCOCC3)c3nncn3c2c1	nt	nt	-6	nt	-1	nt
Cc1ccc(-c2nc3cccnc3o2)cc1NC(=O)COc1ccc(Cl)cc1C	64*	0.4	3	0.7	-5	26
CCCOC(=O)c1c(NC(=O)CSc2nc(-c3ccco3)cc(C(F)(F)F)n2)sc(C(=O)OC)c1C	70*	0.3	12	0.8	1	22
N#CC1=C(S)N=C(N)C(c2nc(-c3ccccc3)cs2)C12CCCC2 (configuration not stated)	98*	0	nt	0.1	-2	86*
CCOC(=O)N1CCN(C(=O)Nc2cccc(Cl)c2)CC1	18	0.8	15	0.4	-1	61*
Cc1cc(C)c2c(c1)-c1c(ssc1=S)C(C)(C)N2C(=O)CSc1nncn1C	41	0.6	-28	0.7	-2	30
O=C(CSc1cn(Cc2ccccc2)c2ccccc12)Nc1nccs1	99*	0	17	0	0	96*
O=C1c2ccccc2C(=O)N1n1cccc1	nt	nt	nt	nt	-2	nt
CCN(CC)S(=O)(=O)c1ccc(C(=O)N2CCCCC2)cc1	70*	0.3	6	0.8	0	18
COc1ccc(C(=O)CSc2nnc(C(CO)NC(=O)c3ccc(OC)cc3)n2C)cc1 (configuration not stated)	71*	0.3	0	0.6	-1	44
CC(C(=O)Nc1ccc(Cl)cc1)c1ncc(C(F)(F)F)cc1Cl (configuration not stated)	39	0.6	nt	0.1	0	94*
N#Cc1nc(COc2ccccc2F)oc1NCc1ccc(F)cc1	72*	0.3	-23	0.4	-3	55*
N#Cc1c(-c2ccccc2F)cc(C2CC2)nc1SCC(=O)c1cccs1	nt	nt	nt	nt	2	nt
COc1ccc(CN2CNc3c(c(=O)n(C)c(=O)n3C)C2)cc1	nt	nt	nt	nt	-2	nt
COc1ccc(C2C(C(=O)N3CCN(c4ccccc4)CC3)c3ccccc3C(=O)N2C)cc1 (configuration not stated)	nt	nt	-31	nt	-4	nt
c1ccc(-c2nnc3sc(-c4ccncc4)nn23)cc1	14	0.9	16	0.6	-1	44
CCOC(=O)N1CCC(N2Cc3cccc(C(=O)N4CCN(C5CCCCC5)CC4)c3C2=O)CC1	78*	0.2	5	0.6	-1	40
Cc1ccc(-c2cc(C(=O)Nc3ccc(S(=O)(=O)Nc4nccs4)cc3)c3ccccc3n2)c(C)c1	nt	nt	nt	nt	0	nt
Cn1nc(-c2ccc(Cl)cc2)c2cc(C(=O)N3CCC(N4CCCCC4)CC3)sc21	nt	nt	4	nt	nt	nt
COc1cccc(C(=O)Nc2c(C(N)=O)oc3ccccc23)c1	-234	3.3*	2	0.9	-5	6
COc1ccccc1NC(=O)Oc1ccc(C(C)=O)cc1	-17	1.2	3	0.8	-4	17
COCCOC(=O)C1=C(C)NC(SCC(=O)NC(C)(C)C)=C(C#N)C1c1ccco1 (configuration not stated)	86*	0.1	-20	0.2	-4	82*
COC(=O)c1ccc(C(=O)OCCCc2nc3ccc(N)cc3[nH]2)cc1	nt	nt	1	nt	-1	nt
CS(=O)(=O)C1=C(O)C(=O)N(c2ccccc2)C1c1ccccc1 (configuration not stated)	12	0.9	8	0.5	-1	51*
Clc1ccc(-c2nn3c(-c4ccccc4)nnc3s2)cc1	40	0.6	-11	0.2	-2	81*
Cc1ccc2c(CC(=O)NCc3ccco3)coc2c1C	-54	1.5	-16	0	-3	99*
